Data reported in PubChem BioAssay AID1259343 (VanderVen Lab, College of Veterinary Medicine, Cornell …, 2017).
About 2,900 (47%) of roughly 6,200 compounds were called active. Rule as the data show it: active = inhibition above about 50%; inactive = the rest. So high a share suggests a set chosen from earlier hits. Some of the results follow.

assay: Mycobacterium tuberculosis growth inhibition, primary screen (AID 1259343); settings: inhibition: at 10 µM, hits give high values; outcome: 10 uM

SMILES	inhibition
CCc1c(C)nc(-n2nc(C)cc2NC(=O)c2cc(C(F)(F)F)cc(C(F)(F)F)c2)[nH]c1=O	-3.31% (inactive)
COCc1ccc(CN2CCC(C(=O)Nc3cccc(-c4cccc(Cl)c4)c3)CC2)o1	62.3% (active)
O=C1C2=C(Nc3ccccc3SC2c2cccs2)c2ccccc21 (stereo not given)	21.4% (inactive)
Fc1ccccc1-c1noc2nc(OCc3ccccn3)ccc12	90.2% (active)
CCc1ccc(C(C)NS(=O)(=O)CC2CCCCC2)cc1 (stereo not given)	24.7% (inactive)
Cc1ccc(C)c2c3c([nH]c12)-c1nonc1CC3	34.5% (inactive)
Cc1nc(Cl)cc(NC(C)c2ccc(Cl)c(Cl)c2)n1 (stereo not given)	6.72% (inactive)
CCN=c1scc(-c2ccc(Br)s2)n1N=CC1CCCCC1	36% (inactive)
CC(=O)c1cccc(CN2CCC(C(=O)Nc3ccc(Oc4ccccc4F)cc3)CC2)c1	inactive
Cc1ccc(Cn2nnc3c(SCc4cccnc4)ncnc32)cc1	58.1% (active)
Oc1cc(-c2cccc3c2Sc2ccccc2S3)cc2c1OCCNC2	22% (inactive)
FC(F)(F)c1nc2n(n1)C(c1ccc(Cl)cc1)C1=C(N2)c2ccccc2OC1 (stereo not given)	inactive
CC(NC(=O)COc1ccccc1)c1ccccc1Cl (stereo not given)	85.4% (active)
Cc1cccc(OCCN(C)C(=O)/C=C/c2ccc3c(c2)OCO3)c1	34.9% (inactive)
Cc1cc(NC(=O)COc2ccc(C3=CCN(C(N)=O)CC3)cc2)ccc1Br	-21.6% (inactive)
CCC(=O)Nc1sc2c(c1-c1nc3ccccc3s1)CCN(C(C)C)C2	100% (active)
Clc1ccc(Sc2ncccn2)cc1	2.73% (inactive)
c1cc2cc(CNc3nc(NCC4CC4)nc4ccsc34)ccc2o1	76.9% (active)
O=C(c1ccc(-c2ccccc2)cc1)C1CCCN(C(=O)c2ccsc2)C1 (stereo not given)	74.6% (active)
C=CCN=c1scc(-c2ccc(OC(F)F)cc2)n1N=Cc1ccc2c(c1)OCO2	-11.8% (inactive)
O=C(NCc1cccc(COCc2ccco2)c1)c1ccccc1	14.8% (inactive)
CC(C)c1cc(-n2ccnc2)n2ncc(-c3ccccc3)c2n1	inactive
CC(C)c1ccc(NC(=O)c2ccc(-c3ccnn3C)c3ccoc23)cc1	77.8% (active)
O=C(NC1CCS(=O)(=O)C1)c1ccc(-c2ccc(F)cc2)s1 (stereo not given)	79% (active)
N#Cc1c(F)cccc1NCc1csc(C2CC2)n1	57.3% (active)

SMILES	inhibition
COc1ccc(-c2cc(C(F)(F)F)nc(S(C)(=O)=O)n2)cc1	101% (active)
CC(C)c1ccc(C(C)NC(=O)c2cccn2C)cc1 (stereo not given)	79% (active)
CC(C)(C)OC(=O)NCC1CCCCN1C(=O)c1cc(-c2ccccc2F)on1 (stereo not given)	14% (inactive)
Oc1ccccc1CN1CCCn2cccc2C1c1cccc(C(F)(F)F)c1 (stereo not given)	22.1% (inactive)
Brc1cnn(Cc2nnc(-c3ccco3)o2)c1	-27.3% (inactive)
FC(F)(F)c1nnc2sc(Cc3cccc4ccccc34)nn12	71.8% (active)
COc1ccc(C(N)=S)cc1	68.6% (active)
CC(O)c1ccc(Oc2ccc(Br)cc2)cc1 (stereo not given)	72.8% (active)
C=CCc1ccc(OC(C)C(=O)Nc2ccc(OC)cc2)c(OC)c1 (stereo not given)	30.5% (inactive)
N#Cc1ccc(Nc2ccc(OC3CCCC3)cc2)nc1	93.4% (active)
O=[N+]([O-])c1nn(-c2ccc3c(c2)OCCO3)n(O)c1=NC1CCCCCC1	62.8% (active)
CCOC(=O)COc1ccc2c(=O)c(-c3ccc(Cl)cc3)c(C)oc2c1	84% (active)
Cc1noc(C)c1CN1CCN2C=C(C(=O)Nc3ccc(-n4cccc4)cc3)OC2=NC1=O	30.7% (inactive)
Cn1ccsc1=NC(=O)c1csc(-c2ccc(Cl)cc2)n1	15.8% (inactive)
Cc1ccc(COc2ccc(/C=N\NC(=O)CN3CCCCC3)cc2)cc1	83.3% (active)
C=C(C)COc1cccc(C(=O)NCc2noc(C3CCCC3)n2)c1	38.4% (inactive)
CCOc1ccc(OCCCOc2ccc(Cl)cc2)cc1	inactive
Cc1ccc(NCc2ccc(C(=O)NCC3(CO)CCC3)cc2)cc1	43.9% (inactive)
CCOC(=O)c1nnc2n(c1=O)CCN2c1ccc(OC)cc1	31.9% (inactive)
CCc1c(C)nc(-n2nc(C)cc2NC(=O)c2cccc([N+](=O)[O-])c2C)[nH]c1=O	102% (active)
COC(=O)c1ccc(NC(=O)CCc2ccncc2)cc1C	92.8% (active)
c1ccc2sc(Sc3ncnc4sccc34)nc2c1	59.5% (active)
O=[N+]([O-])c1cccc(-c2csc(Nc3ccc(Cl)cc3)n2)c1	88.3% (active)
O=C(Nc1nc2c(s1)CCc1ccccc1-2)C1CC1	64% (active)
COc1ccc(-c2nc3ccccc3c(=O)o2)cc1[N+](=O)[O-]	83.1% (active)

SMILES	inhibition
CCOc1cc(C2=NN(c3ccc(C)cc3)C(=O)CC2)ccc1O	6.87% (inactive)
Cc1cc(C)c2ccc(O)cc2n1	83.4% (active)
CSc1nc2cc(NC(=S)NC(=O)c3ccccc3)ccc2s1	91.3% (active)
O=C(CCl)N1CCN(Cc2cccc3ccccc23)CC1	71.9% (active)
N[C@H](C(=O)O)[C@@H]1CC(Cl)=NO1	91.8% (active)
Cc1ncsc1C(=O)Nc1scc(C2CCCCC2)c1C(N)=O	24.3% (inactive)
Fc1ccccc1Nc1nc(COc2cccc(Cl)c2)cs1	75.5% (active)
Fc1ccccc1CN1CCCC2(CCN(C3CCN(CCc4ccccc4)CC3)C2)C1 (stereo not given)	13.5% (inactive)
CC(=O)Oc1ccc(N2C(=O)c3cccc4c([N+](=O)[O-])ccc(c34)C2=O)cc1	36.4% (inactive)
O=C(NC1(c2ccc(Cl)cc2)CCC1)c1cnsn1	60.1% (active)
CCc1c(C)nc(-n2nc(C)cc2NC(=O)c2cccc3ccccc23)[nH]c1=O	100% (active)
Fc1ccc(C=Cc2ccc3ccccc3n2)cc1	32.5% (inactive)
COc1ccc(C[C@H](N)C(=O)N[C@@H]2[C@@H](CO)OC(n3cnc4c(N(C)C)ncnc43)[C@@H]2O)cc1 (stereo not given in full)	66.6% (active)
CCc1ccc(S(=O)(=O)NCCOc2ccc(-c3ccc(F)cc3)nn2)s1	92.4% (active)
CCCCn1c(O)c(C=Nc2cccc(C)c2)c(C)c(C#N)c1=O	-35.7% (inactive)
COc1cc(C(=O)NS(=O)(=O)c2ccc(Cl)cc2)ccc1OC(C)C	28.1% (inactive)
COC(=O)c1ccc(F)c(NS(=O)(=O)c2ccc(Cl)c(C(F)(F)F)c2)c1	41.9% (inactive)
CCCCc1ccc(N=Cc2nc(/C=C/c3cccc([N+](=O)[O-])c3)oc2O)cc1	84.9% (active)
CCN(CC)c1cc(C)nc(Nc2ccc(NC(=O)c3cccc4ccccc34)cc2)n1	93.6% (active)
CN=c1scc(-c2ccc(F)cc2)n1N=Cc1cccc(C(F)(F)F)c1	-44.1% (inactive)
CCOC(=O)Cn1c(=NC(=O)c2cc(C)no2)sc2cc(Cl)ccc21	-4.33% (inactive)
O=C(COc1c(F)c(F)cc(F)c1F)c1ccc[nH]1	65.2% (active)
C=Cc1ccc(Cn2c(C)c(C(=O)Nc3ccc(OC)c(OC)c3)sc2=O)cc1	-5.14% (inactive)
O=S(=O)(CCCOc1ccc2c(c1)OCO2)NC1CCCCC1	99.2% (active)
OC(c1ccc(Cl)cc1)c1ccc(OC(F)F)cc1 (stereo not given)	19.4% (inactive)

SMILES	inhibition
COc1ccccc1OCC(=O)N1CCC(Oc2nc3c(C)cccc3s2)CC1	20.8% (inactive)
CC(C)c1cccc(-c2nc3c(NCc4ccccn4)nccc3[nH]2)c1	82.7% (active)
CC1CCC(C(C)C)c2[nH]nc(-c3ccccc3O)c21 (stereo not given)	4.33% (inactive)
CC(C)c1ccc(C=c2sc(=CC(=O)C(C)(C)C)[nH]c2=O)cc1	92.9% (active)
COc1cccc(-c2cc3c(Nc4ccc5c(c4)OCCO5)nccc3n2C)c1	61.1% (active)
COc1ccc(NC(=O)CSc2nnc3ccccn23)c(OC)c1	81.5% (active)
Cc1ccc(S(=O)(=O)NC(C)c2ccc(Cl)cc2Cl)s1 (stereo not given)	42.2% (inactive)
Cc1noc(C)c1CCC(=O)Nc1ccc2oc3ccccc3c2c1	25.6% (inactive)
C(=Nn1c(-c2ccccc2)csc1=NC1CCCCC1)c1ccccn1	-31.1% (inactive)
S=c1[nH]nc(-c2ccccc2)c2ccccc12	70.8% (active)
COC(=O)CCc1c(C)nc2c(c(-c3ccco3)nn2C2CCS(=O)(=O)C2)c1C (stereo not given)	24.9% (inactive)
O=C1COc2ccc(C(=O)C=Cc3ccc4ccccc4c3)cc2N1	62.3% (active)
O=C(NCC1(c2ccccc2)CC1)c1cc(Cl)ccc1O	94.2% (active)
CCOC(=O)C1(Cc2ccc(Cl)cc2)CCN(C(=O)Nc2ccc(Cl)cc2C)CC1	1.06% (inactive)
COc1ccc(C(=O)NCCCn2cccn2)cc1OC1CCN(C(C)=O)CC1	17.6% (inactive)
CCNC(=S)NN=C(C)c1ccc(Cl)s1	-2.97% (inactive)
CC(C)n1c(=O)[nH]c2ccccc21	19.6% (inactive)
OC(c1ccc(Cl)c(Cl)c1)c1ncc(-c2cccc(F)c2)[nH]1 (stereo not given)	23.7% (inactive)
Cc1cc(=O)[nH]c(-n2nc(C)cc2NC(=O)Cc2cccc3ccccc23)n1	102% (active)
Cc1cc(C(O)c2ncc(-c3ccc(Cl)cc3)[nH]2)ccc1F (stereo not given)	84.8% (active)
CCCc1cc(=O)[nH]c(-n2nc(C)cc2NC(=O)c2ccco2)n1	100% (active)
NC(=O)C(c1ccc(F)cc1)N1CCOC(c2ccc(F)cc2)C1 (stereo not given)	-5.29% (inactive)
COc1ccc(C(=O)N(C)c2nnc(C34CC5CC(CC(C5)C3)C4)s2)c(OC)c1	29.9% (inactive)
c1ccc(-c2cc(NC3CCCC3)nc3ccccc23)cc1	67.7% (active)
Cc1cccc(Nc2ccc(NCCNS(=O)(=O)c3ccc(F)cc3)nn2)n1	30.2% (inactive)
